According to publication PMC4336329 (PLoS ONE, 2015):
In all, about 310,000 compounds went through this assay and about 14,000 (4.5%) showed an effect of 50% or more. The effect is printed as a negative number. What follows is part of a selection rich in strong results, with near analogues and random picks from the rest.

target: human ether-à-go-go-related gene (hERG) potassium channel (human, UniProt Q12809); assay: primary screen, population patch clamp on CHO cells stably expressing hERG; higher = less effect of the substance
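Also: peak tail current of the secondary pulse compared with the same well before compound.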

human ether-à-go-go-related gene (hERG) potassium channel, sequence (Q12809 whole entry, looked up): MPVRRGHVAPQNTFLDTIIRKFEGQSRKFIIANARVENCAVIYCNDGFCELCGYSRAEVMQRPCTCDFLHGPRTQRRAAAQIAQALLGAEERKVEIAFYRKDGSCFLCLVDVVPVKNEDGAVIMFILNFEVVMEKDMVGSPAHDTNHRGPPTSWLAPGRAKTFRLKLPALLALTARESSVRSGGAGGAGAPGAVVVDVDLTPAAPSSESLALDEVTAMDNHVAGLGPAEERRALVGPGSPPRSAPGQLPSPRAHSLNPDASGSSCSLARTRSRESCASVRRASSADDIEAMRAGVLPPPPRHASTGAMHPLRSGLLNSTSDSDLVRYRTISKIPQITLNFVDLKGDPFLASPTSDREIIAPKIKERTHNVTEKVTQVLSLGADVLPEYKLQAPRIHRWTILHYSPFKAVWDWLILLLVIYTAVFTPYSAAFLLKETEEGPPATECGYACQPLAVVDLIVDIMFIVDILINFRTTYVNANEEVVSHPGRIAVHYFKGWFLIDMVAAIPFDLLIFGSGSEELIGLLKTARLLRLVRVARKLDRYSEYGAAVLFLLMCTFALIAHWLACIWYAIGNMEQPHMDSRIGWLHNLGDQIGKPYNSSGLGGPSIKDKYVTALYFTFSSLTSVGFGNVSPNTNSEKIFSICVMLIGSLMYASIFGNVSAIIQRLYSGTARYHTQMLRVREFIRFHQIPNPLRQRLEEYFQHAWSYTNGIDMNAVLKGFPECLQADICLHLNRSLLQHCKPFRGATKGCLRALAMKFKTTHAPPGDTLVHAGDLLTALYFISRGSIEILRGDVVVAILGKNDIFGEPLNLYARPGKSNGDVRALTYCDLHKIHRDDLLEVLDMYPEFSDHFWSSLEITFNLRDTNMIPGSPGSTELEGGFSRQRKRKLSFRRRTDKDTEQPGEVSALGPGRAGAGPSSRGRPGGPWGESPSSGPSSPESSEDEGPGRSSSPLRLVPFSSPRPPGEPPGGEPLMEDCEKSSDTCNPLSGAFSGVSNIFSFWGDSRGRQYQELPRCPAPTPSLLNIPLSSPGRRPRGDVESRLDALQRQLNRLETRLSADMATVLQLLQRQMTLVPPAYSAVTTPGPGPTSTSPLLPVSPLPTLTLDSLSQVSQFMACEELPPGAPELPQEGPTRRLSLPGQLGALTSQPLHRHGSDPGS

Structure (SMILES)	hERG current change (%, negative = inhibition) at 10uM [%]
CN(C)S(=O)(=O)N1CCc2ccccc2C1	2.94
COC(=O)C(C)Oc1ccc(Cl)c(CN2OCC(C)(C)C2=O)c1 (stereo not drawn)	5.26
CCCOc1ccc(C(=O)N2CCN(c3ccc(N)cc3Cl)CC2)cc1	-31.7
CN1CCN(c2ccc(Cl)cc2NC(=O)c2cccc(S(=O)(=O)N(C)C)c2)CC1	-36.9
CCOc1c(OC(C)=O)ccc(/C=C/c2ccc3cccc(OC(C)=O)c3n2)c1[N+](=O)[O-]	-4.23
CCCCc1ccc(NC(=O)CSc2nc(=O)n(CCN(CC)CC)c3c2CCC3)cc1	-65.8
Cc1cccc(C(=O)NN2S(=O)(=O)c3ccccc3S2(=O)=O)c1	18.2
Clc1ncc(CSc2ccccc2)s1	3.25
O=C(c1ccco1)N1CCN(C(=O)c2cc3c(=O)oc4ccccc4c3s2)CC1	-62.9
CCOC(=O)c1sc(NC(=O)CSc2nc(C)cc(C(F)(F)F)n2)c(C#N)c1C	4.26
COc1ccc(NC(=O)COC(=O)CCCC2=NS(=O)(=O)c3ccccc3N2)cc1Cl	38.8
Cc1nc2ccccc2c(=O)n1-c1ccc(Cl)c(Cl)c1	-8.26
CC1Cc2ccccc2N1C(=O)CSc1nn2c(=O)c(C(C)(C)C)nnc2s1 (stereo not drawn)	0.00368
CCN1CCCC1CN(Cc1cc2c(C)cc(C)cc2[nH]c1=O)C(=O)NC1CCCCC1 (stereo not drawn)	-76
N/C(Cc1ccc([N+](=O)[O-])cc1)=N\OC(=O)COc1ccccc1Cl	-21.2
COC(=O)c1ccc(C(=O)OC)c(NC(=O)CN(c2ccc3c(c2)OCO3)S(C)(=O)=O)c1	-21.1
O=C(NNC(=O)c1ccc(-n2cncn2)c([N+](=O)[O-])c1)c1ccc(Cl)cc1	-9.94
Cc1cc(C)c2nc(N(CCCN(C)C)C(=O)c3ccc(S(=O)(=O)N4CC(C)OC(C)C4)cc3)sc2c1.Cl (stereo not drawn)	-33.7
CCOc1ccccc1NC(=O)c1ccc(Cl)c(NC(=O)CC(c2ccccc2)c2ccccc2)c1	2.16
O=C(O)C1C2CCC(C2)C1C(=O)NCc1ccccn1 (stereo not drawn)	16.1
CN(CC1CCN(CCc2cccc(C(F)(F)F)c2)CC1)C(=O)c1ccccc1	-68.5
COc1ccc(OCC(=O)Nc2ccc(N3CCN(C(=O)c4ccccc4)CC3)c(Cl)c2)cc1	-19.4
O=C(NCCS(=O)(=O)N1CCN(c2ccccc2F)CC1)c1cccc(Br)c1	2.34
COCCn1c(SCC(=O)Nc2cc(C(C)(C)C)nn2-c2ccccc2)nc2ccccc2c1=O	-4.39
Cc1ccc(NC(=S)Nc2nc(CC(=O)Nc3ccccc3)cs2)cc1	13
CC(C)(C)c1nnc(N/N=C/c2ccccc2O)n(N)c1=O	-35
Cc1ccc(C)n1-c1ncc(Br)cn1	6.58

Structure (SMILES)	hERG current change (%, negative = inhibition) at 10uM [%]
CS(=O)(=O)c1ccc2nc(NC(=O)c3ccc(N4C(=O)CCC4=O)cc3)sc2c1	6.3
COc1ccc(NC(=O)c2ccc(S(=O)(=O)N3CCCC3)cc2)cc1OC	-158
CC1=C(OC(=O)C(C)(C)C)C(C)(C)C(c2ccccc2)OC1=O (stereo not drawn)	-13.4
O=C(N/N=C/c1cc(Br)cs1)c1ccc2c(c1)OCCO2	10.2
c1ccc2nc3c(nc2c1)OCC1CCCCN31 (stereo not drawn)	-14.2
CCOC(=O)c1cc(-c2ccc(F)cc2)n(CCC(=O)NC2CCN(Cc3ccccc3)CC2)c1C	-64.2
CC(=O)c1ccc(NC(=O)C2CCCN(C(=O)c3ccc(Cl)cc3)C2)cc1 (stereo not drawn)	-29.7
COCCn1c(SCC(=O)N2CCC(C)CC2)nc2ccccc2c1=O	-62.8
O=C(CN1CCN(Cc2ccc3c(c2)OCO3)CC1)Nc1cc(S(=O)(=O)N2CCCC2)ccc1Cl	-18.8
OC(CNCC1COc2ccccc2O1)COc1ccccc1F (stereo not drawn)	1.11
COc1ccc(S(=O)(=O)N2CCN(CCC(=O)Nc3ccccc3F)CC2)cc1	-0.0172
COc1ccccc1NC(=O)N1CCN(c2ccc(F)cc2)CC1	-18.7
Cc1cc(C(=O)O[C@H]2[C@H](Cc3ccccc3)NS(=O)(=O)[C@H]3C[C@@H]4C=C[C@]23O4)ccc1[N+](=O)[O-]	-1.67
COc1ccccc1-c1ccc(Nc2ccc(C(=O)N3CCOCC3)cc2)nn1	-20.1
S=C(Nc1ccccc1)Nc1ccc(OCc2ccccc2)cc1	-0.702
O=C(Nc1cccc(S(=O)(=O)N2CCOCC2)c1)C1CCCC1	-4.03
COc1ccc(-n2nnnc2CNC(=O)C(=O)c2c[nH]c3ccccc23)cc1	6.27
OC1=C(O)c2nc3ccccc3nc21	-1.17
Fc1cccc2sc(Nc3nnc(-c4ccccc4)o3)nc12	20.5
CC(=O)Nc1ccc(S(=O)(=O)N2CCC(C(=O)NCCc3ccc(Cl)cc3)CC2)cc1	5.7
C/C=C(\C)C(=O)NCCN1C2=NC[C@H](Cc3ccc(O)cc3)N2C[C@H]1Cc1ccc(O)cc1	16.5
COc1cccc(NC(=O)CN(C)C(=O)CCCNC(=O)c2ccc(Cl)cc2)c1	-46.5
Cc1ccc(CNC(=O)C2CCC(=O)N(Cc3ccc(Cl)cc3)C2)cc1F (stereo not drawn)	-63.6
O=C(NCCCN1CCOCC1)/C(=C/c1ccc(F)cc1)NC(=O)c1ccccc1	-73.5
CNC(=O)NC(=O)COC(=O)CCCOc1ccc(OC)cc1	20.5
COc1cccc(CN2CC(C(=O)NCCc3ccc(C)s3)CCC2=O)c1 (stereo not drawn)	-26.5
COC(=O)CCCC(=O)NC1CC(C)(C)Cc2c1cnn2-c1ccc(C)cc1 (stereo not drawn)	-24.7
